This note sets out measurements from PubChem BioAssay AID493208 (National Center for Advancing Translational Sciences (NCATS), 2011).

Hit rate of the full screen: of about 44,000 compounds, about 340 (0.77%) were called active. Roughly 5% stayed inconclusive and do not appear here. The call rests on the fitted dose curve; in most records, active means well fitted inhibition curve with a large enough effect; inconclusive means small, poorly fitted or top-dose-only effect; inactive means flat fitted curve, though single readings scatter. Only a selection was taken, and actives are over-represented in it overall.
Potency means the concentration at half of the fitted maximal effect.

A short description of this assay: Acumen qHTS Assay for Inhibitors of the mTORC1 Signaling Pathway in MEF (Tsc2-/-, p53-/-) Cells: Sytravon. Further: nearly all actives have a fitted effect of over 50% in size. The conditions noted are these: phospho-rpS6 immunofluorescence/PI, 24 h; series mostly up to 38.3 µM; activity change, negative = inhibition: at the top concentration. The text has this:
NIH Molecular Libraries Probe Production Centers Network [MLPCN] NIH Chemical Genomics Center [NCGC] MLPCN Grant: NS059428-01 Assay Submitter (PI): Blenis, John; Hoffman, Greg; Harvard University NCGC Assay Overview: The mammalian target of rapamycin (mTOR) is an intracellular serine/threonine kinase Aberrant regulation of mTOR signaling plays a causative role in a number of human diseases, including cancer, benign tumors such as lymphangioleiomyomatosis (LAM) and Tuberous Sclerosis Complex (TSC), and metabolic diseases such as diabetes and obesity. This project aims to identify inhibitors of ribosomal protein S6 (rpS6) phosphorylation. The phosphorylation of rpS6 is a key event downstream of mTOR activation. The assay uses a phospho-specific antibody of phospho-rpS6 to detect inhibitors of mTOR activation. Mutations in the Tsc1 and Tsc2 genes are the underlying genetic lesions responsible for TSC, causing constitutive activation of the mTORC1 pathway and leading to profound effects on cell metabolism. Aberrant metabolism in cancer has recently received significant attention as a target to develop therapeutic agents in the treatment of cancer.1 As Tsc2-/- cells have lost the ability to respond to energy and growth factor deprivation, these cells are unable to properly down regulate cellular biosynthetic processes in response to metabolic stress, and are thus extremely sensitive to glucose deprivation-induced death.2 A central goal of this project is to explore the unique cell survival and metabolic properties of cells with Tsc1 or Tsc2 by screening for compounds that selectively target the Tsc2-/- MEFs by screening both Tsc2-/- and WT MEF cell lines. We hope to better understand these aspects of TSC physiology in order to exploit them for therapeutic benefit.
NCGC Acumen Assay Protocol Summary: For quantitative high throughput analysis of mTORC1 signaling, we developed a cell-based assay for immuno-fluorescence based detection of rpS6 phosphorylation on the Acumen Explorer that will be used a platform for the primary small molecule screen. Mouse embryonic fibroblasts (MEFs) are cultured in 1536-well plates using DMEM + 10% FBS. Twenty-four hrs after plating, test compounds (solubilized in DMSO) are delivered and incubated with the cells for 24 hrs at 37 degree Celsius. Following the incubation, media with compound is aspirated and the cells are fixed in 4% paraformaldehyde (PFA) containing PBS + 0.2% TX-100. Next, PFA is aspirated, cells are washed two times with PBS plus 0.2% TX-100 and the cells are blocked for 1 hr at room temperature (blocking buffer: LiCOR Blocking Buffer plus 0.2% TX-100). […] Cells are washed two times with PBS plus 0.2% TX-100, and stained with 10 uM propidium iodide (PI) for 20-25 minutes for cell number measurement (1:500 dilution of Hoescht staining is also added for IN Cell imaging). The plates are scanned on the Acumen Explorer laser scanning instrument (TTP Labtech) using the 488nm laser for simultaneous excitation of the Alexa-488 and PI. […] The normalized phospho-S6 staining is calculated as the ratio of the integrated Alexa 488 intensity divided by the integrated PI intensity for the single concentration rapamycin control (7.5 nM) and DMSO columns. […] Inhibition of the pathway is defined based on the normalized phospho-S6 intensity in rapamycin treated cells. Active cells are defined as those with a normalized phospho-S6 staining above this threshold, and each treatment is reported as the % positive cells in the well, where thresholds are defined by selecting wells with the highest and lowest signal and differentiating between the % non-active and % active populations. In addition to the pathway specific phospho-S6 endpoint, the number of PI stained cells from the Acumen is recorded as a measure of cell viability. The primary screen was performed with a MEF cell line in a defined genetic background, Tsc2-/-, p53-/- cell line stably transfected with an empty vector control (Tsc2-/- MEF).
(qHTS replaces the single test concentration by a dilution series.)
On to `Cc1cccc(NC(=O)N2CCC(CN3CCc4ccccc4C3)CC2)c1C`, for which the “activity change, negative = inhibition” value was -13.6% (inactive). As to `COc1ccc(NC(=O)c2ccc3oc(=O)c(S(=O)(=O)c4ccc(F)cc4)cc3c2)c(OC)c1`, the “activity change, negative = inhibition” value is -1.06% (inactive). Consider `COc1ccc(CNC(=O)CSCc2nc(-c3ccccc3F)oc2C)cc1`, for which the “activity change, negative = inhibition” value is -10.3% (inactive). Take `COc1cc(NC(=O)c2noc3c2CSc2ccccc2-3)cc(OC)c1OC`: the “activity change, negative = inhibition” value is 0.0529% (inactive). For `CCc1ccc(CNC(=O)c2cc3c(=O)n(CC)c4ccccc4c3s2)cc1`, the “activity change, negative = inhibition” value is -7.38% (inactive). In the case of `O=C(C1CCCN(S(=O)(=O)c2cccc3nonc23)C1)N1CCN(c2ccccc2F)CC1` (stereo not drawn), the “activity change, negative = inhibition” value is -2.91% (inactive). In the case of `Cc1ccc(S(=O)(=O)N(CC(=O)Nc2ccc(Cl)cc2Cl)c2ccccc2C)cc1`, the “activity change, negative = inhibition” value was 13% (inactive).

With `CN(C)CCN(Cc1ccccc1)S(=O)(=O)c1csc(C(N)=O)c1`, the “activity change, negative = inhibition” value is 3.82% (inactive). Same read-out and setting: in the case of `N#C/C(=C\c1ccccc1F)c1nc2ccccc2c(=O)[nH]1` it was 7.42% (inactive).

Turning to `Cc1ccc(C)c(N2CCN(CCCNC(=O)Nc3ccc(Cl)cc3)CC2)c1`, the Potency was 18.5 µM (active). In the case of `Cc1ccc(-c2nnc(Nc3cccc(Br)c3)c3ccccc23)cc1S(=O)(=O)NCC1CCCO1` (stereo not drawn), the “activity change, negative = inhibition” value is -0.426% (inactive). Turning to `CC(C)S(=O)(=O)c1oc(-c2ccc(F)cc2)nc1S(=O)(=O)c1ccc(F)cc1`, the Potency was 0.521 µM (active). For the compound `CCOC(=O)c1ccc(NC(=O)c2nc(SCc3ccc(F)cc3)ncc2Cl)cc1`, the “activity change, negative = inhibition” value is -6.5% (inactive). In the case of `CC(=O)c1cccc(NC(=O)CSc2nc3c(c(=O)[nH]2)CCC3)c1`, the “activity change, negative = inhibition” value is 2.41% (inactive). Take `Clc1ccc(CSc2nncn3c2cc2occc23)cc1`: the “activity change, negative = inhibition” value is 0.254% (inactive). Regarding `N#Cc1ccccc1Cn1cnc2nc3c(cc2c1=O)CCCC3`, the “activity change, negative = inhibition” value was -10.6% (inactive). As to `COC(=O)c1cc(NC(=O)c2cnc(SC)nc2-c2ccccc2)cc(C(=O)OC)c1`, the “activity change, negative = inhibition” value is -1.13% (inactive). Take `CCN1CCN(c2cc(C)c3cc(NC(=O)c4cc(Cl)ccc4OC)ccc3n2)CC1`: the Potency was 2.61 µM (active).

With `CCC(C)NC(=O)Cn1c(=O)n(-c2ccc(Cl)cc2)c(=O)c2c3c(sc21)CCCC3` (stereo not drawn), the “activity change, negative = inhibition” value is 7.38% (inactive). On to `COc1ccccc1Nc1c2c(nc3ccc(NC(=O)/C=C/c4cc(OC)c(OC)c(OC)c4)cc13)CCCC2`, for which the Potency is 3.29 µM (active). For `CCOc1ccc(C(=O)/C=C/c2cn(CC(O)CN3CCCCCC3)c3ccccc23)cc1` (stereo not drawn), the Potency is 14.7 µM (active). On to `CCOC(=O)c1c(C)[nH]c(CCC(=O)NCCCN2CCN(c3cc(C)ccc3C)CC2)c1C`, for which the Potency is 13.1 µM (active). With `Cc1ccc(-c2cn3c(n2)sc2cc(C(=O)NCCCc4ccccc4)ccc23)cc1`, the “activity change, negative = inhibition” value was 5.23% (inactive). On the same count and under the same terms, in the case of `O=C1CN(C(=O)Nc2ccccc2C(F)(F)F)C(c2ccccc2)c2c(sc3c2CCCC3)N1` (stereo not drawn) it was 4.23% (inactive).

With `CCn1cc(C(=O)NCc2ccccc2)c(=O)c2cc(S(=O)(=O)N3CCCCC3)ccc21`, the “activity change, negative = inhibition” value is -7.26% (inactive). As to `COc1ccccc1NC(=O)CCC(=O)N1CC(C)Oc2ccc(C)cc21` (stereo not drawn), the “activity change, negative = inhibition” value is -7.46% (inactive).

As to `COc1ccc(C(=O)Nc2ccc3nc(N4CCCCC4)cc(C)c3c2)cc1OC`, the Potency is 13.1 µM (active). Take `COc1cc(OC)cc(-c2nc3nc(C)c(CCC(=O)Nc4ccccc4)c(C)n3n2)c1`: the “activity change, negative = inhibition” value is 2.09% (inactive).

Turning to `COc1ccc(NC(=O)C2CCCN(S(=O)(=O)c3c(C)[nH]c(=O)[nH]c3=O)C2)c(OC)c1` (stereo not drawn), the “activity change, negative = inhibition” value is -7.05% (inactive).

For `O=C(Nc1ccc2c(c1)OCO2)c1cc(-c2cccc(Cl)c2)on1`, the “activity change, negative = inhibition” value is -11.2% (inactive). Consider `O=C(CC(NCc1cccnc1)C(=O)O)Nc1ccc(O)cc1` (stereo not drawn), for which the Potency was 14.7 µM (active). Take `CCOc1ccc(CNC(=O)c2ccc(CS(=O)c3ccccc3)o2)cc1` (stereo not drawn): the “activity change, negative = inhibition” value is 3.66% (inactive). Still for that read-out and setting: in the case of `Cc1cccc(NC(=O)C2CCN(S(=O)(=O)c3c(C)noc3/C=C/c3ccco3)CC2)c1` it was 2.87% (inactive); in that of `CCOC(=O)c1cc(-c2ccccc2)n(-c2cccc(C(=O)Nc3cc(OC)cc(OC)c3)c2)c1C`, -1.51% (inactive); in that of `CCOCCCNC(=O)c1cn(CC)c2ccc(S(=O)(=O)N3CCc4ccccc4C3)cc2c1=O`, 0.725% (inactive).

For the compound `CCCCN1CC(c2nc3ccccc3n2CCCCOc2ccc(C)cc2C)CC1=O` (stereo not drawn), the “activity change, negative = inhibition” value is -0.108% (inactive).

With `CCOc1ccc(-n2nc3ccc(NC(=O)c4ccc(OC)c(Cl)c4)cc3n2)cc1`, the “activity change, negative = inhibition” value is 2.46% (inactive). In the case of `CC1=C(c2ccc(C)cc2)S(=O)(=O)NC1=NCCCN1CCN(c2cc(C)ccc2C)CC1`, the “activity change, negative = inhibition” value was -9.39% (inactive).

In the case of `COc1cc(C(=O)Nc2ccc(-n3c(C)nc4ccccc4c3=O)cc2)cc(OC)c1OC`, the “activity change, negative = inhibition” value was 2.16% (inactive).

On to `COc1ccc(-c2nc3nc(C)cc(C)n3c2Nc2c(C)cccc2C)cc1`, for which the “activity change, negative = inhibition” value is -9.06% (inactive). With `Cc1ccc(CNC(=O)CSc2c3c(nc4cc(Cl)ccc24)CCCC3)cc1`, the “activity change, negative = inhibition” value is -6.2% (inactive).

Regarding `O=C(Nc1ccccc1Cl)N1CCC(CN2CCCCC2)CC1`, the “activity change, negative = inhibition” value is -6.23% (inactive). The same measure, in the same setting: under `COc1ccc(C)cc1N(CC(=O)N1CCC(C)CC1)S(=O)(=O)c1ccc(C)cc1` stands 2.44% (inactive). On to `Cc1nn(CC(=O)N2CCN(c3cccc(C(F)(F)F)c3)CC2)c(=O)c2cc3sccc3n12`, for which the “activity change, negative = inhibition” value is 1.19% (inactive). With `CC(C)c1ccc(NC(=O)c2ccc(Cn3nc(N4CCN(c5ccccc5)CC4)ccc3=O)o2)cc1`, the “activity change, negative = inhibition” value was -11.3% (inactive). Regarding `Cc1ccc2nc(/C(C#N)=C/c3ccc(-c4ccc(C(=O)OC(C)C)cc4)o3)[nH]c2c1`, the “activity change, negative = inhibition” value is -18.9% (inactive).

Regarding `Cc1ccc(NC(=O)c2nc(S(=O)(=O)Cc3cccc(C)c3)ncc2Cl)cc1`, the Potency is 5.85 µM (active). For `CCCCS(=O)(=O)c1oc(-c2cccs2)nc1S(=O)(=O)c1ccccc1`, the Potency was 0.414 µM (active).
